# From PMC10726135, “HNF4α isoforms regulate the circadian balance between carbohydrate and lipid metabolism in the liver”
# In all, about 18,000 sequences were measured (“log2 normalized intensity”: median about 0.39, highest 2% from about 6.6 on). The sample holds the highest values, similar sequences and a random draw of the others, so the mix is not that of the screen.
# Biological target: T1, HNF4alpha2 (COS-7 nuclear extract) (Homo sapiens, UniProt P41235 1-474)
# T1 sequence: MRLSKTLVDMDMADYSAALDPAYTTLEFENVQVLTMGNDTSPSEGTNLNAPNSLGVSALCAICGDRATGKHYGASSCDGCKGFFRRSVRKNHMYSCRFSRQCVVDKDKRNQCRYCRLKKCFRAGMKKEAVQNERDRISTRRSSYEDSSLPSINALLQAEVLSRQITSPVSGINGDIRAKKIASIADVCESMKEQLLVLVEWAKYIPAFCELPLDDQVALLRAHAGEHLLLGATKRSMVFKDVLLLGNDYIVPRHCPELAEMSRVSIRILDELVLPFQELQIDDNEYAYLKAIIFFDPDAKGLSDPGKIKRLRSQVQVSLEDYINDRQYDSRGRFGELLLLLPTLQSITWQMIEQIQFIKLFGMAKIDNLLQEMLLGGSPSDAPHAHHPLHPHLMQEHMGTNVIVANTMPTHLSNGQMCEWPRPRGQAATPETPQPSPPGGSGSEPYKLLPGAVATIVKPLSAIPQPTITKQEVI
# Test: protein-binding microarray; COS-7 nuclear extract on double-stranded Agilent 4x180k PBM; binding buffer, salt, pH and temperature not given in the material; high values mean tight binding
# Conditions: chain copies: 2; label: 3' end of strand 1 on the slide; dsDNA, one strand shown
# Summary of the method: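 Binding signal is the background-corrected, normalized gProcessedSignal calculated by Agilent software. It was measured by applying nuclear extracts of COS-7 cells transiently transfected with a human HNF4α isoform expression vector to a custom Agilent SurePrint G3 4x180k array of ~44,000 double-stranded ~60-nt test sequences in quadruplicate, then imaging bound HNF4α on an Agilent G2565CA scanner at 2-µm resolution.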
row,Sequence,binding signal
1,AGCCTCTCACAGTAGCCCAGGTCCTTTGGTGCCTAGGGAGATTAGAGTATCGGTCGA,0.178 log2 normalized intensity
2,GGCCTGATAGATTTTGCATTGCTCACATAGGCCTAGGGAGATTAGAGTATCGGTCGA,-0.988 log2 normalized intensity
3,CAAATAAACCTTTGACCAATTGACCCTATCGCCTAGGGAGATTAGAGTATCGGTCGA,3.78 log2 normalized intensity
4,GCAATGTGGACTTTGTCCTGTGGGCTGTAAGCCTAGGGAGATTAGAGTATCGGTCGA,7.35 log2 normalized intensity
5,ACACAATATTATGTTTTGTTATCTGTGCCAGCCTAGGGAGATTAGAGTATCGGTCGA,1.17 log2 normalized intensity
6,GGAGCCCCCTGGGGGAGGTTTCCTGCTGTCGCCTAGGGAGATTAGAGTATCGGTCGA,-0.946 log2 normalized intensity
7,GACCTGTCTTCCTGGTGACCTTTGTTTGGTGCCTAGGGAGATTAGAGTATCGGTCGA,4.94 log2 normalized intensity
8,GAGTAGGTTCTCAGCTGACATTGGTGGAATGCCTAGGGAGATTAGAGTATCGGTCGA,1.36 log2 normalized intensity
9,CAGTGGTAATGGAGCTGAAACTATAAACTTGCCTAGGGAGATTAGAGTATCGGTCGA,-0.653 log2 normalized intensity
10,CCTGATGACAACTGAATGTGACCTTTTGGAGCCTAGGGAGATTAGAGTATCGGTCGA,5.25 log2 normalized intensity
11,CTGCGTAACTTACAGTGCACTTTGACCGCTGCCTAGGGAGATTAGAGTATCGGTCGA,7.14 log2 normalized intensity
12,TCTCGGTCAAACCTTTGACCCTTTATAATCGCCTAGGGAGATTAGAGTATCGGTCGA,5.95 log2 normalized intensity
13,ACACTTGCCCTTTGCCCTCACTGGTAGAAGGCCTAGGGAGATTAGAGTATCGGTCGA,5.09 log2 normalized intensity
14,TAAAACTGCAGATTGACTCAGGCATTCTGAGCCTAGGGAGATTAGAGTATCGGTCGA,-0.529 log2 normalized intensity
15,AAGAGTCAAAGGGCAAAGGAATAAAATAGCGCCTAGGGAGATTAGAGTATCGGTCGA,-0.272 log2 normalized intensity
16,AGAGCAAGGGTCAAGGGTCATTTGTTTTTAGCCTAGGGAGATTAGAGTATCGGTCGA,5.91 log2 normalized intensity
17,TAGGTATGCCCCATGGTAAGAACTACAGTTGCCTAGGGAGATTAGAGTATCGGTCGA,0.881 log2 normalized intensity
18,AACGGCCCAGGGTTAGAGGATGACCTTCCCGCCTAGGGAGATTAGAGTATCGGTCGA,2.99 log2 normalized intensity
19,GGGAAGCAGTGAGGGTGGGTTCAAAGGTCAGCCTAGGGAGATTAGAGTATCGGTCGA,8.24 log2 normalized intensity
20,TGTGAGTCCAGTTGAATGATGGCGAGTGTGGCCTAGGGAGATTAGAGTATCGGTCGA,1.62 log2 normalized intensity
21,AAGGCTGTCACACTGGCCTTTGCCCTCGCTGCCTAGGGAGATTAGAGTATCGGTCGA,4.98 log2 normalized intensity

row,Sequence,binding signal
1,GCAGTGGGACAAAGGTCACAGGAAAGGGACGCCTAGGGAGATTAGAGTATCGGTCGA,4.13 log2 normalized intensity
2,TTGCCATGACCTTTGAAGCCCAGAACACTCGCCTAGGGAGATTAGAGTATCGGTCGA,3.59 log2 normalized intensity
3,GTTTACTCATGTGGTCCTAAGACTGACCTTGCCTAGGGAGATTAGAGTATCGGTCGA,3.77 log2 normalized intensity
4,GCAGTTTAGAGAAAGGGTCAAAGGTTAAGCGCCTAGGGAGATTAGAGTATCGGTCGA,8.4 log2 normalized intensity
5,GGCATTCTGACCTTTGTCTCCAGGCAAACTGCCTAGGGAGATTAGAGTATCGGTCGA,4.88 log2 normalized intensity
6,TTACCGGTGTGACTTTGGTTGGATTTCTTGGCCTAGGGAGATTAGAGTATCGGTCGA,1.54 log2 normalized intensity
7,TGCTTCCAAGTTATGCAGACCTTTGCCCTTGCCTAGGGAGATTAGAGTATCGGTCGA,7.17 log2 normalized intensity
8,GTCAAACCTTTGACCCTTTATAATCCCCTAGCCTAGGGAGATTAGAGTATCGGTCGA,4.25 log2 normalized intensity
9,CTTTCTATCAGCTCTCCGTGGACTTTGCCCGCCTAGGGAGATTAGAGTATCGGTCGA,9.49 log2 normalized intensity
10,CAAAGGTCATAATTTGATCCAGTGTGCAAAGCCTAGGGAGATTAGAGTATCGGTCGA,3.35 log2 normalized intensity
11,ACAGTTCTGATACATTGGACAACTGTACTTGCCTAGGGAGATTAGAGTATCGGTCGA,2.1 log2 normalized intensity
12,ACGACCTTTGGACTTGAATTATCCTTATGGGCCTAGGGAGATTAGAGTATCGGTCGA,6.27 log2 normalized intensity
13,TATGACCAGTGTGTTGTGCTGACCTCCTGTGCCTAGGGAGATTAGAGTATCGGTCGA,3.19 log2 normalized intensity
14,CTTACTCTCTCCCTCCTCCTTTTTTTCCCCGCCTAGGGAGATTAGAGTATCGGTCGA,2.98 log2 normalized intensity
15,AGACCCTTATCAGTAGTTCTCCTTTCTGCCGCCTAGGGAGATTAGAGTATCGGTCGA,1.39 log2 normalized intensity
16,CCAAAGTCCTTCCCAAGTCCTGCATGTGTTGCCTAGGGAGATTAGAGTATCGGTCGA,1.84 log2 normalized intensity
17,ATGCCCCTCCCAGGGACACATGCCCCTTCCGCCTAGGGAGATTAGAGTATCGGTCGA,5.44 log2 normalized intensity
18,AGGGTGTTGTGGAATGTGCTTGGACCTGCTGCCTAGGGAGATTAGAGTATCGGTCGA,1.99 log2 normalized intensity
19,AAAGAGCCATGGACTGCTGACCTTTGAACCGCCTAGGGAGATTAGAGTATCGGTCGA,9.3 log2 normalized intensity
20,AAAAAATTACTGACCCTTGCACTGTAAGATGCCTAGGGAGATTAGAGTATCGGTCGA,3.49 log2 normalized intensity
21,AACTACAGTTGACCTTTGAACACCACAAGTGCCTAGGGAGATTAGAGTATCGGTCGA,7.56 log2 normalized intensity

row,Sequence,binding signal
1,TGTTTTTTGCCCTTTGTACCCACACACACCGCCTAGGGAGATTAGAGTATCGGTCGA,6.48 log2 normalized intensity
2,GGACAATCATTGTGCAACCTGGACATTGGCGCCTAGGGAGATTAGAGTATCGGTCGA,2.08 log2 normalized intensity
3,TGTGATGTGAAGAGTGTGGACTTTCACCTCGCCTAGGGAGATTAGAGTATCGGTCGA,8.12 log2 normalized intensity
4,AGGCTGAAGGGAAGCTCTGGGAGTGCCCTTGCCTAGGGAGATTAGAGTATCGGTCGA,1.93 log2 normalized intensity
5,TCAAAGGTCAGAAAAAGCTGACGCCCCACCGCCTAGGGAGATTAGAGTATCGGTCGA,3.28 log2 normalized intensity
6,GTATCTAATCTCAGATATGCTAATTAACCCGCCTAGGGAGATTAGAGTATCGGTCGA,1.79 log2 normalized intensity
7,CTGGAAATGTTTGTAGGGACTTTGACCCCTGCCTAGGGAGATTAGAGTATCGGTCGA,9.92 log2 normalized intensity
8,CCAGTTTTCCCAAAGGAGCTTTATTGGTTCGCCTAGGGAGATTAGAGTATCGGTCGA,1.5 log2 normalized intensity
9,GCCTGCCCCTCTGACCTCTCCTCCTACCTTGCCTAGGGAGATTAGAGTATCGGTCGA,3.24 log2 normalized intensity
10,AACATGTAATCATTTGGGACAAAGTTCATCGCCTAGGGAGATTAGAGTATCGGTCGA,4.11 log2 normalized intensity
11,AGGCCCCAGCCACGCCCTCTAACCCAGGTTGCCTAGGGAGATTAGAGTATCGGTCGA,3.08 log2 normalized intensity
12,TGCCATTCTTCCAGTTGTGTGCACAAGAGGGCCTAGGGAGATTAGAGTATCGGTCGA,1.7 log2 normalized intensity
13,TATACCTGTACACTTACAAGTGTACAAAGGGCCTAGGGAGATTAGAGTATCGGTCGA,2.65 log2 normalized intensity
14,GGACTGTGACCCCACCTCTCAGACAGAGCTGCCTAGGGAGATTAGAGTATCGGTCGA,2.75 log2 normalized intensity
15,ATCTGACCTTTGGTTAACTTCTTAACTTGGGCCTAGGGAGATTAGAGTATCGGTCGA,2.97 log2 normalized intensity
16,ATTTCTGTTGTTGATTTAACATTTGTGATCGCCTAGGGAGATTAGAGTATCGGTCGA,1.92 log2 normalized intensity
17,CACTGGGCTGATGACCTTTGACTGAGATGGGCCTAGGGAGATTAGAGTATCGGTCGA,5.32 log2 normalized intensity
18,CCTGACCTGCCCTTTGTCCCTCCTGCTAGTGCCTAGGGAGATTAGAGTATCGGTCGA,3.3 log2 normalized intensity
19,CACTGCACCTGCCTGAACAAGTCCAGTGACGCCTAGGGAGATTAGAGTATCGGTCGA,-0.89 log2 normalized intensity
20,CTTTAGCACCTTCATCCAAAGATGACCTTTGCCTAGGGAGATTAGAGTATCGGTCGA,7.62 log2 normalized intensity
